From PubChem
In the library only some 19% were active in any assay of this set; here they are far more common.
Cycloheximide cs = counter-screen hit for Shiga toxin inhibitors, cycloheximide. 300,000 tested, 12% active. cell reporter, cycloheximide protein synthesis inhibition counterscreen. max response, %. AID 2314; in the data active = max response mostly above about 13%, no sharp cut-off; inactive = mostly below about 14%; also: read at 38.3 µM for the half of the compounds with a filed dose; 0% is about no effect
Pf growth 96h = P. falciparum growth inhibition at 96 hour, primary screen for plastid delayed-death inhibitors; Potency, µM (doses to about 28.7 µM), without a hit: top-dose activity change, negative = inhibition, most hits filed as inhibitors; 320,000 tested, 6.9% active; P. falciparum luciferase reporter growth, 96 h; also: potency is read from the fitted curve at half-maximal effect; % is scaled to controls: 0 for no effect and ±100 for the full control effect
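Erythrocytes infected with luciferase-expressing P. falciparum were dispensed at 2% hematocrit and 0.05% parasitemia (final), then incubated with compounds 96 hours at 37 C in 5% CO2. Luminescence after detection reagent addition reported growth.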
SARS PLpro yeast = SARS-CoV PLP inhibition in yeast; S. cerevisiae expressing SARS-CoV PLpro, growth rescue; Potency, µM (titrated, usually from 32.9 µM), for the others: at the highest dose activity, positive = growth rescue, hits mostly activators; 330,000 tested, 0.19% active; calls by dose curve; also: potency is read from the fitted curve at half-maximal effect; 0% is about no effect; nearly all actives have a fitted effect of over 55% in size
AMA1 RON2 block = AMA1-RON2 (P. falciparum) interaction inhibition; AlphaScreen AMA1-biotinylated RON2 peptide binding; 360,000 tested, 0.2% active; Potency, µM (top dose mostly 58.2 µM), for the others: at the top dose activity change, negative = inhibition, actives largely listed as inhibitors;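 also: potency is read from the fitted curve at half-maximal effect; 0% = vehicle wells and -100% = peptide control; nearly all actives have a fitted effect of over 45% in size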
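AMA1 (3D7) with his tag at 25 nM final met compounds first, then biotinylated RON2 peptide at 25 nM; detection used donor plus acceptor beads, 10 µg/mL apiece, read by AlphaScreen after 30 min at room temperature.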
Shiga inhibitor = blocks Shiga toxin action in Vero cells. Vero cells, Shiga toxin protein synthesis inhibition reporter. inhibition, % at 38.7 µM. AID 2315. 290,000 tested, 9.2% active; in the data active = inhibition mostly above about 28%, no sharp cut-off; inactive = mostly below about 43%; also: 0% is about no effect
Pf growth 48h = P. falciparum growth inhibition at 48 hours (one generation); P. falciparum luciferase growth in erythrocytes, 48 h; Potency, µM (top dose mostly 28.7 µM), for inactives: at the highest dose activity change, negative = inhibition, actives largely listed as inhibitors; 310,000 tested, 5.9% active; AID 504832; also: potency is read from the fitted curve at half-maximal effect; % is scaled to controls: 0 for no effect and ±100 for the full control effect
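Growth was read as firefly luciferase luminescence after a 48 h, 37 C, 5% CO2 exposure of compounds to reporter-bearing P. falciparum cultures (0.1% parasitemia, 2% hematocrit final) in Albumax-supplemented RPMI 1640.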
* = called active by the depositor; ? = inconclusive; · = no result given; [ ] = remark or other dose. Unless noted, calls follow the shape of the dose curve; as a rule, active = well fitted curve in the direction sought with a large enough effect; inconclusive = small, poorly fitted or top-dose-only effect, or another doubt; inactive = no such curve, though single readings can be large; an effect the other way counts as inactive or inconclusive.

SMILES	Cycloheximide cs	Pf growth 96h	SARS PLpro yeast	AMA1 RON2 block	Shiga inhibitor	Pf growth 48h
CCN(c1ccc(NC(=O)COC(=O)c2ccc(C)s2)cc1)C(C)C	19.1*	34.0%	1.0%	-14.5%	9.0	13.8%
Nc1ccc(C(=O)CC(=O)Nc2ccc(Cl)cc2)cc1	18.3*	7.6%	14.5%	2.5%	39.4	2.2%
COc1ccc(Nc2nc(-c3sc(C)nc3C)cs2)cc1	13.0*	32.5%	-28.7%	-14.6%	14.4	39.9%
c1ccc(SCc2cn(C[C@H]3CC[C@@H]([C@@H]4CC[C@H](Cn5cc(CSc6ccccc6)nn5)O4)O3)nn2)cc1	0.6	14.7µM*	-4.8%	-8.3%	-5.6	-15.4%
CCC(=O)Nc1cc2nn(-c3ccc(OC)cc3)nc2cc1C	51.7*	·	-4.2%	-7.5%	90.1*	406.2%
COc1cccc(C=O)c1OCCN1C(=O)c2ccccc2C1=O	0.4	?	-13.1%	-4.1%	11.4	41.1%
O=C(O)CCSc1ccccn1	-2.9	?	0.8%	-0.4%	-1.0	51.0%
Cc1nnc(SCC(=O)N/N=C/c2cn(-c3ccccc3)nc2-c2ccccc2)n1-c1ccccc1	9.2	-6.6%	3.2%	19.9%	66.0	41.8%
Cc1cccc(N2CCN(C(=O)c3c(C)nn(Cc4ccccc4Cl)c3C)CC2)c1C	9.8	7.38µM*	-25.4%	-2.6%	-3.1	·
O=C(NCc1ccccc1)c1cc(C2CCCCN2C(=O)OCCF)on1 (stereo not drawn)	·	·	·	-3.6%	·	·
Cc1cc(N2C(=O)C(=O)/C(=C(/O)c3ccc(F)cc3)C2c2ccc(Cl)cc2)no1 (stereo not drawn)	1.3	59.0%	5.2%	0.8%	-10.8	13.1µM*
COCCN(C(=O)c1ccccc1)c1nnc(-c2cccnc2)s1	1.6	?	5.0%	7.9%	19.4	26.6%
COc1cccc2c1OCC(C(=O)OCc1cccnc1)=C2	14.8*	4.9%	0.1%	3.1%	15.1	0.8%
O=S(=O)(NCc1csc(-c2cccs2)n1)c1cccs1	17.5*	48.3%	-0.9%	-4.0%	53.0*	21.8%
O=C(Nc1ccccc1)c1cn2ccccc2n1	6.9	338.3%	-3.9%	-6.5%	6.8	37.6%
O=C(NCc1ccc(F)cc1)Nc1ccc(Cl)cc1	36.0*	0.8%	-0.4%	2.6%	59.1	60.2%
COc1ccc(-c2csc(Nc3ccc(Oc4ccccc4)cc3)n2)cc1	·	·	·	-20.1%	·	·
COCC(=O)N1CCC(n2nccc2NC(=O)CCOc2ccccc2)CC1	23.8*	11.7µM*	2.8%	0.6%	36.4*	-2.3%
C/C(N)=C(/C#N)C(=O)COC(=O)c1cccc(O)c1	17.2	266.1%	0.2%	-4.2%	97.3*	40.4%
CN1CC(=O)N2C(c3ccc(Cl)cc3)c3[nH]c4ccccc4c3C[C@H]2C1=O (stereo partly drawn)	-6.2	13.1µM*	1.9%	-10.1%	-16.8	8.28µM*
CCOC(=O)c1cc(Cl)c2c(ccc3ccccc32)n1	·	·	·	-6.2%	·	·
COC(=O)C1CCN(C(=O)COC(=O)c2ccc(N3CCCC3=O)cc2)CC1	·	·	1.2%	8.1%	·	·
COc1ccccc1CN1CC(C(=O)N(C)CCCn2nc(C)cc2C)CCC1=O (stereo not drawn)	27.0	-16.3%	4.1%	15.2%	-6.2	-15.7%
CCc1[nH]nc2c1C1(CCN(C(=O)OCc3ccccc3)CC1)C(C#N)=C(N)O2	2.3	0.185µM*	-3.1%	-0.6%	6.6	-25.9%
O=C(CCS(=O)(=O)Cc1ccc(Cl)cc1)NCCc1ccccc1	18.8*	5.8%	-3.3%	-15.1%	14.9	47.9%
COc1ccc2oc(=O)c(C(=O)N3CCN(c4ccccc4C)CC3)cc2c1	65.6*	·	-0.8%	25.0%	131.6*	3.8%
Cc1[nH]c2ccccc2c1C(=O)C(=O)N1c2ccccc2CC1C (stereo not drawn)	-2.1	11.7µM*	-0.4%	7.1%	-7.4	6.57µM*
CS(=O)(=O)c1cnc(-c2ccccc2)nc1-c1ccccc1Cl	1.1	-16.1%	0.4%	-2.7%	-24.0	-11.2%
